Assay [1] can be described thus: qHTS assay to identify small molecule antagonists of the thyroid receptor (TR) signaling pathway (AID 743065). Note: nearly all actives have a fitted effect of over 55% in size. Note: potency is the fitted concentration of half-maximal effect. In short, it runs like this:
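GH3.TRE-Luc rat pituitary cells (two TREs driving luciferase) were dosed with compound, then stimulated with 1 nM T3 (final) for 23.5 h at 37 C. ONE-Glo luminescence was the read-out, with CellTiter-Fluor fluorescence as the cytotoxicity counter-screen.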
For orientation: qHTS replaces the single test concentration by a dilution series.

In assay [2] the test system is thyroid hormone receptor (rat, GH3 cells). In words: qHTS assay to identify small molecule agonists of the thyroid receptor (TR) signaling pathway (AID 743066; calls by dose curve).
Assay [3] addresses Estrogen receptor (Homo sapiens) (UniProt P03372). In words: qHTS assay to identify small molecule antagonists of the estrogen receptor alpha (ER-alpha) signaling pathway (AID 743069; active = well fitted curve in the direction sought with a large enough effect in the signal ratio in the repeat runs, not every such curve was filed as active; inconclusive = weak or mixed curves, or effect the other way; inactive = no such curve, though single readings can be large or run the other way; the % refers to the signal ratio; note: potency is the fitted concentration of half-maximal effect). In short, it runs like this: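 Beta-lactamase FRET fluorescence is read after 2 hr at room temperature with LiveBLAzer B/G substrate. Before that, ER-alpha-bla HEK293 cells sit 4 hr after plating, then receive compound plus 17beta-estradiol and incubate 18 hr at 37C.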

Assay [4] is described as follows: qHTS assay to identify small molecule antagonists of the estrogen receptor alpha (ER-alpha) signaling pathway - cell viability counter screen (AID 743074; calls by dose curve;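 note: HEK293 cells carrying ER-alpha-UAS-bla reporter stimulated with 17beta-estradiol; nearly all actives have a fitted effect of over 45% in size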).
Assay [5] addresses Estrogen receptor (Homo sapiens) (UniProt P03372). In words: qHTS assay to identify small molecule agonists of the estrogen receptor alpha (ER-alpha) signaling pathway (AID 743075; calls by dose curve;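 note: HEK293 GripTite cells with ER-alpha and UAS-driven beta-lactamase reporter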; note: potency is the fitted concentration of half-maximal effect).
Assay [6] has the same target. In words: qHTS assay to identify small molecule agonists of the estrogen receptor alpha (ER-alpha) signaling pathway using the BG1 cell line (AID 743079). Note: nearly all actives have a fitted effect of over 20% in size. Note: potency is the fitted concentration of half-maximal effect.
Assay [7] is described as follows: qHTS assay to identify small molecule antagonists of the estrogen receptor alpha (ER-alpha) signaling pathway using the BG1 cell line (AID 743080; calls by dose curve;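 note: BG1 cells stimulated with 17beta-estradiol alongside compound; series mostly up to about 70 µM; nearly all actives have a fitted effect of over 25% in size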). In short, it runs like this: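 Luminescence from a 4×ERE-luciferase reporter in BG1-Luc-4E2 cells served as read-out. Cells, pre-cultured 5 days in stripped-serum phenol-red-free medium, were exposed to compound with 17beta-estradiol co-stimulation for 21.5 h at 37 C.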

The nature of assay [8]: qHTS assay to identify small molecule antagonists of the estrogen receptor alpha (ER-alpha) signaling pathway using the BG1 cell line - cell viability counter screen (AID 743081).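 Note: compound given together with 17beta-estradiol as the ER stimulus; nearly all actives have a fitted effect of over 45% in size.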 Note: potency is the fitted concentration of half-maximal effect.
Assay [9] concerns the target Aromatase (Homo sapiens) (UniProt P11511). In words: qHTS assay to identify aromatase inhibitors (AID 743083). Note: series mostly up to about 70 µM; nearly all actives have a fitted effect of over 55% in size.
Assay [10] can be described thus: qHTS assay to identify aromatase inhibitors - cell viability counter screen (AID 743084).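 Note: cells stimulated with testosterone during compound exposure; nearly all actives have a fitted effect of over 55% in size.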 Note: potency is the fitted concentration of half-maximal effect.
The target of assay [11] is Aryl hydrocarbon receptor (Homo sapiens) (UniProt P35869). In words: qHTS assay to identify small molecule that activate the aryl hydrocarbon receptor (AhR) signaling pathway (AID 743085).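 For activation: HG2L7.5c1 human HepG2 liver cells with stably integrated DRE-driven firefly reporter; series mostly up to about 70 µM.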 Note: nearly all actives have a fitted effect of over 15% in size. Note: potency is the fitted concentration of half-maximal effect. In short, it runs like this:
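A multiplexed format paired cell viability (CellTiter-Fluor fluorescence) with AhR-dependent luciferase output (ONE-Glo luminescence) in the same wells of HepG2 DRE-luc cells after 24 h compound exposure at 37C.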

A short description of assay [12]: qHTS assay to identify small molecule that activate the aryl hydrocarbon receptor (AhR) signaling pathway - cell viability counter screen (AID 743086). Note: nearly all actives have a fitted effect of over 45% in size. Note: potency is the fitted concentration of half-maximal effect. In short, it runs like this:
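HepG2-AhR-luc (HG2L7.5c1) cells, 4000/well, treated 24 h at 37 C with compound; viability measured as CellTiter-Fluor fluorescence after 30 min in the same wells as the luciferase read.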

Assay [13] has as its target Peroxisome proliferator-activated receptor gamma (Homo sapiens) (UniProt P37231). In words: qHTS assay to identify small molecule agonists of the peroxisome proliferator-activated receptor gamma (PPARg) signaling pathway (AID 743094; active = well fitted activation curve with a large enough effect in the signal ratio in the repeat runs, not every such curve was filed as active; inconclusive = weak or mixed curves, or effect the other way; inactive = no such curve, though single readings can be large or run the other way; the % refers to the signal ratio). The method, boiled down: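 Fluorescence-based beta-lactamase readout in HEK293H PPARg UAS-bla cells after 17 h compound exposure (37C) and 1 h B/G FRET substrate incubation at room temperature.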

Assay [14] has the same target. In words: qHTS assay to identify small molecule antagonists of the peroxisome proliferator-activated receptor gamma (PPARg) signaling pathway (AID 743191; calls by dose curve; note: series mostly up to about 63 µM; nearly all actives have a fitted effect of over 30% in size). In short, it runs like this:
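GeneBLAzer PPARg UAS-bla HEK293H cells, 5 h post-plating, exposed to compounds 17 h at 37C. LiveBLAzer B/G FRET substrate added for 1 h at room temperature; beta-lactamase reporter read by fluorescence intensity.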

Assay [15] can be described thus: qHTS assay to identify small molecule antagonists of the peroxisome proliferator-activated receptor gamma (PPARg) signaling pathway - cell viability counter screen (AID 743194). Note: nearly all actives have a fitted effect of over 55% in size. The method, boiled down:
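Cytotoxicity counter screen in PPARg-bla HEK293H cells, same wells as reporter assay. Compounds plus 50 nM rosiglitazone (final) for 17 h at 37 C, then viability read by CellTiter-Glo luminescence.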

The nature of assay [16]: qHTS assay for small molecule agonists of the antioxidant response element (ARE) signaling pathway (AID 743202; active = well fitted activation curve with a large enough effect in the signal ratio in the repeat runs, not every such curve was filed as active; inconclusive = weak or mixed curves, or effect the other way; inactive = no such curve, though single readings can be large or run the other way; the % refers to the signal ratio). The method, boiled down: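 HepG2 ARE-bla reporter line, 2,000 cells/well; 5 h preincubation 37 C/5% CO2; compound (DMSO) 16 h 37 C; B/G FRET substrate 2 h RT; fluorescence intensity.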
Assay [17] is described as follows: qHTS assay for small molecule agonists of the antioxidant response element (ARE) signaling pathway - cell viability counter screen (AID 743203; calls by dose curve; note: nearly all actives have a fitted effect of over 55% in size). The method, boiled down: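 Parallel cytotoxicity read-out for the ARE-bla screen: HepG2 reporter cells, 16 hrs with compounds, then CellTiter-Glo luminescence.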
Assay [18] in a line: qHTS assay for small molecule activators of the heat shock response signaling pathway - cell viability counter screen (AID 743209). Note: nearly all actives have a fitted effect of over 50% in size. In short, it runs like this: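 To flag cytotoxic compounds, HSE-bla HeLa cells plated at 1500 cells/well were dosed for 5 h at 37 C, followed by the reporter FRET read and then CellTiter-Glo, with luminescence recorded 30 min after reagent addition.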

Assay [19] is described as follows: qHTS assay for small molecule activators of the heat shock response signaling pathway (AID 743210; active = well fitted activation curve with a large enough effect in the signal ratio in the repeat runs, with a control signal flat, not every such curve was filed as active; inconclusive = weak or mixed curves; the % refers to the signal ratio; note: series mostly up to about 63 µM). In short, it runs like this: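 Beta-lactamase reporter read-out: FRET substrate fluorescence after 2.5 h at RT, following 5 h compound treatment at 37 C of HeLa cells carrying HSE-driven bla reporter; quantitative HTS format.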
Assay [20] is described as follows: qHTS assay to identify small molecule agonists of the peroxisome proliferator-activated receptor delta (PPARd) signaling pathway - cell viability counter screen (AID 743211). Note: nearly all actives have a fitted effect of over 55% in size. The method, boiled down: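 Tox21 library compounds, delivered in DMSO, were incubated 17 h with PPARd-bla HEK293H cells; cytotoxicity was taken from CellTiter-Glo luminescence read 30 min after reagent addition.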

Where “and” joins values, the source holds several entries; their conditions need not be identical. Equal values may be shown once. The source holds several records for some structures; these can differ, active in one and inactive in another. Calls of active or inactive are those of the source. Unless noted, calls come from the whole dose curve; as a rule, active = well fitted curve in the direction sought with a large enough effect in the repeat runs; inconclusive = weak or mixed curves; inactive = no such curve, though single readings can be large; an effect the other way counts as inactive or inconclusive.

Chain of Estrogen receptor (Homo sapiens) (P03372 whole entry, looked up): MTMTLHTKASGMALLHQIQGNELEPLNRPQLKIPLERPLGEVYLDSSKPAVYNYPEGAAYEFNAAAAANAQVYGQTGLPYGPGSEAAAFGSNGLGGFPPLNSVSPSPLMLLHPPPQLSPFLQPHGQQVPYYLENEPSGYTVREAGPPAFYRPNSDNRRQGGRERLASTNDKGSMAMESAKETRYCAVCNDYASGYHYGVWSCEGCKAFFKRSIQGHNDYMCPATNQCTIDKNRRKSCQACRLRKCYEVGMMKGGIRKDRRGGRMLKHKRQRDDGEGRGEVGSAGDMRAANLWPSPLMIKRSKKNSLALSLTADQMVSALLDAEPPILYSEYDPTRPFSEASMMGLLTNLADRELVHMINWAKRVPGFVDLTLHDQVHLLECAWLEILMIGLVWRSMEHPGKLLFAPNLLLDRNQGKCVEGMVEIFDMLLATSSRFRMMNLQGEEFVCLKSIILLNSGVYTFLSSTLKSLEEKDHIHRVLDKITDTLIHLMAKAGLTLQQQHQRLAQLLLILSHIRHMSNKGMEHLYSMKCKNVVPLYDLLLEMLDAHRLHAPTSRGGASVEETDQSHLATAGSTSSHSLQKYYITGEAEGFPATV
Chain of Aromatase (Homo sapiens) (P11511 whole entry, looked up): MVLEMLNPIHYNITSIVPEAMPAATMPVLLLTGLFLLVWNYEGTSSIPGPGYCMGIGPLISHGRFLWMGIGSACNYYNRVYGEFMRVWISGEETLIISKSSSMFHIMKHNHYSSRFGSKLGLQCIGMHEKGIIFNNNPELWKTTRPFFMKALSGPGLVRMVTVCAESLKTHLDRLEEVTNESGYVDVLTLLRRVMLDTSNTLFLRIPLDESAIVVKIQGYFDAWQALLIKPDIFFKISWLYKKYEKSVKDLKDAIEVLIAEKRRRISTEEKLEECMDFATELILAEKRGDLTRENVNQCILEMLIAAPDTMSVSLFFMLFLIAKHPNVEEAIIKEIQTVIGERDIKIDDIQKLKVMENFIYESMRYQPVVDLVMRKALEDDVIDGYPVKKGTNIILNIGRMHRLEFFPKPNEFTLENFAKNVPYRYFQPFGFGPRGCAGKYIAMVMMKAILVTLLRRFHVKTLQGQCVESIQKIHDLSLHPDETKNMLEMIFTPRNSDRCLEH
Chain of Peroxisome proliferator-activated receptor gamma (Homo sapiens) (P37231 whole entry, looked up): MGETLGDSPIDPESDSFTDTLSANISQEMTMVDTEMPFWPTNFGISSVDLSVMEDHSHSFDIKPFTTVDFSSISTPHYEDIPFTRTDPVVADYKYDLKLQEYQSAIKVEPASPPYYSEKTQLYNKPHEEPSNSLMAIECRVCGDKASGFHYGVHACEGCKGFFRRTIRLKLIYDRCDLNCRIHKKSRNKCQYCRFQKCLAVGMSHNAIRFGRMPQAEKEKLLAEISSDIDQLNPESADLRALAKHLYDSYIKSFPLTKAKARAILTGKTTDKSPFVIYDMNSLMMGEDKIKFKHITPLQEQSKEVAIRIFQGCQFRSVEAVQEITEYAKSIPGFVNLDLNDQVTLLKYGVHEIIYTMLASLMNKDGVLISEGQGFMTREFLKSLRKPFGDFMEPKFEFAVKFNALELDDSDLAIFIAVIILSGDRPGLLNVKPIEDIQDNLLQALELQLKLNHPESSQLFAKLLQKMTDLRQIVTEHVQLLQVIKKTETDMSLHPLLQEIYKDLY
Chain of Aryl hydrocarbon receptor (Homo sapiens) (P35869 whole entry, looked up): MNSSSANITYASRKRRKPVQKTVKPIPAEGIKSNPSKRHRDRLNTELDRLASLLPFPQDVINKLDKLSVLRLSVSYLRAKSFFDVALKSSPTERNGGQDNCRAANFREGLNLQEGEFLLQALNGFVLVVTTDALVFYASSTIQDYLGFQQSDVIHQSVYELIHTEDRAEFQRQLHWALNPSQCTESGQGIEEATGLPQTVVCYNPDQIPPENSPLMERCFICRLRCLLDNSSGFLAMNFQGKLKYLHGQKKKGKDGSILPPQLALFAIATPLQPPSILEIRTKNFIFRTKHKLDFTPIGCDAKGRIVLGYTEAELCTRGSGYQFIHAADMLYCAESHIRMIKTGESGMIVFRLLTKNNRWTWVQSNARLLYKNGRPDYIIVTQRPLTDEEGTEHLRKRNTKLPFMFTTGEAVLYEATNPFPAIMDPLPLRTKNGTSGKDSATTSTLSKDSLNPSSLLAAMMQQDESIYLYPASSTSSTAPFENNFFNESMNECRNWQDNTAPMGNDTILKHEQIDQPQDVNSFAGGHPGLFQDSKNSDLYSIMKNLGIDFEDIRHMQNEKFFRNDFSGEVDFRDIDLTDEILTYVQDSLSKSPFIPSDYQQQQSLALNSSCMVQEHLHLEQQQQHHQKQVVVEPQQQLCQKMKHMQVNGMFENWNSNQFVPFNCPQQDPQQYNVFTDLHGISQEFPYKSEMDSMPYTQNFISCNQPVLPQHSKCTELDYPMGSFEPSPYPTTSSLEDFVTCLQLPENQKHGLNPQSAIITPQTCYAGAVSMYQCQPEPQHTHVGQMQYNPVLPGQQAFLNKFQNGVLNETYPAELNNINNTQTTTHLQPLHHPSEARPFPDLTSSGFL

In the case of `CC(=O)CC(=O)Nc1ccc2[nH]c(=O)[nH]c2c1`, the Potency result in [1], in assay [2], in assay [3], in assay [4], in [5] and in [6] was “inactive” each time. The Potency result in assay [7], in assay [8], in [9], in [10], in assay [11] and in assay [12] was “inactive” throughout. The Potency entry in [13], in assay [14], in [15], in [16], in assay [17] and in [18] was “inactive” throughout. Also, the Potency entry in assay [19] and in assay [20] was “inactive” in each case.

As to `CCC(C)(Oc1ccc(C2(c3ccc(OC(C)(CC)C(=O)O)cc3)CCCCC2)cc1)C(=O)O` (configuration not stated), the Potency entry in assay [1], in assay [2], in assay [3], in assay [4], in assay [5] and in [6] was “inactive” each time. The Potency entry in [7], in assay [8], in assay [9], in assay [10], in assay [11] and in assay [12] was “inactive” throughout. Besides, the Potency entry in [13], in assay [15], in [16], in assay [17], in assay [18] and in assay [19] was “inactive” in each case. In addition, the Potency entry in assay [20] was “inactive”.

In the case of `c1ccc2c(c1)CCCC2C1=NCCN1` (configuration not stated), the Potency entry in assay [1], in [2], in [3], in [4], in [5] and in assay [6] was “inactive” in each case. Also, the Potency entry in [7], in assay [8], in assay [9], in assay [10], in assay [11] and in assay [12] was “inactive” throughout. Moreover, the Potency result in [13], in assay [15], in assay [16], in [17], in assay [18] and in assay [19] was “inactive” throughout. In addition, the Potency entry in [20] is “inactive”.

Regarding `O=C(O)c1cccc(C(=O)O)c1`, the Potency entry in assay [1], in assay [2], in assay [3], in [4], in [5] and in [6] was “inactive” throughout. For the same molecule, the Potency result in assay [7], in assay [8], in assay [9], in assay [10], in [11] and in [12] was “inactive” throughout. Also, the Potency result in [13], in [15], in assay [17], in assay [18], in [19] and in assay [20] was “inactive” in each case.

Turning to `OCC(CO)N[C@H]1C[C@](O)(CO)[C@@H](O)[C@H](O)[C@H]1O`, the Potency entry in assay [1], in [2], in assay [3], in assay [4], in [5] and in assay [6] was “inactive” each time. Also, the Potency entry in [7], in assay [8], in assay [9], in assay [10], in [11] and in assay [12] was “inactive” throughout. For the same molecule, the Potency result in assay [13], in assay [15], in assay [17], in [18], in assay [19] and in assay [20] was “inactive” throughout.

In the case of `CC(=O)N[C@@H](CS)C(=O)O`, the Potency entry in assay [1], in assay [2], in assay [3], in assay [4], in assay [5] and in assay [6] was “inactive” each time. Also, the Potency entry in assay [7], in [8], in [9], in assay [10], in assay [11] and in [12] was “inactive” throughout. Besides, the Potency entry in assay [13], in assay [14], in assay [15], in assay [16], in assay [17] and in [18] was “inactive” throughout. Moreover, the Potency result in assay [19] and in assay [20] was “inactive” in each case.

Turning to `CCC[C@H](N[C@@H](C)C(=O)N1[C@H](C(=O)O)C[C@@H]2CCCC[C@@H]21)C(=O)OCC`, the Potency entry in assay [1], in [2], in assay [3], in assay [4], in assay [5] and in assay [6] was “inactive” in each case. In addition, the Potency result in assay [7], in [9], in [10], in assay [11], in assay [12] and in assay [13] was “inactive” throughout. For the same molecule, the Potency result in assay [14], in assay [15], in assay [16], in assay [17], in assay [18] and in assay [19] was “inactive” each time. The Potency result in assay [20] was “inactive”.

`c1cc(C(c2ccc(OCC3CO3)cc2)C(c2ccc(OCC3CO3)cc2)c2ccc(OCC3CO3)cc2)ccc1OCC1CO1` (configuration not stated): the Potency is 20.1 µM (active) and 21.7 µM (active) in assay [1]; 20.1 µM (active) and 21.7 µM (active) in assay [6]. The Potency entry in assay [2], in [3], in assay [4], in [5], in [8] and in assay [9] was “inactive” in each case. For the same molecule, the Potency entry in assay [10], in [12], in [15], in assay [17], in [18] and in assay [20] was “inactive” in each case.

As for `Cc1cc(C2(c3cc(C)c(O)cc3C)OS(=O)(=O)c3ccccc32)c(C)cc1O`, the Potency entry in assay [1], in assay [2], in [4], in assay [7], in assay [13] and in assay [15] was “inactive” in each case. Besides, the Potency entry in assay [16], in [17], in [18] and in [20] was “inactive” throughout. The Potency in [3] is 1.74 µM [inconclusive] (active); in [5] it was 1.38 µM [inconclusive] (active) and inactive; in assay [6], 864 nM (active) and 10.9 µM (active); in assay [8] it was 27.3 µM (active) and 24.3 µM (active); in assay [10], 21.7 µM (active) and 24.3 µM (active); in assay [11], 30.6 µM (active) and inactive. Moreover, the Potency in [12] was 19.3 µM (active) and 21.7 µM (active).

As to `Nc1nc2ccccc2[nH]1`, the Potency result in [1], in [2], in assay [3], in assay [4], in [5] and in assay [6] was “inactive” in each case. The Potency result in assay [7], in assay [8], in assay [9], in assay [10], in assay [12] and in assay [13] was “inactive” throughout. The Potency result in assay [15], in assay [16], in assay [17], in [18], in assay [19] and in assay [20] was “inactive” each time.

On to `C=CC(=O)OCCCCCCCC`, for which the Potency entry in assay [1], in [2], in assay [3], in assay [4], in [5] and in [6] was “inactive” throughout. The Potency entry in assay [7], in [8], in [9], in assay [10], in assay [11] and in [12] was “inactive” each time. Moreover, the Potency entry in [13], in assay [14], in [15], in assay [16], in assay [17] and in [18] was “inactive” in each case. Also, the Potency result in [19] and in [20] was “inactive” each time.

With `COC(=O)c1cccc(C(=O)OC)c1`, the Potency entry in assay [1], in assay [2], in assay [3], in assay [4], in assay [5] and in assay [6] was “inactive” throughout. Moreover, the Potency entry in assay [7], in assay [8], in assay [9], in assay [10], in assay [11] and in [12] was “inactive” each time. Also, the Potency result in assay [13], in assay [14], in assay [15], in assay [16], in assay [17] and in assay [18] was “inactive” throughout. Moreover, the Potency result in assay [19] and in assay [20] was “inactive” each time.

Values taken from PubChem BioAssay (Tox21).
